Data published in publication PMC8769072, “Proteome‐scale mapping of binding sites in the unstructured regions of the human proteome” (Molecular Systems Biology, 2022).

Molecular target: TNKS 174-649, O95271
Sequence (O95271 174-649): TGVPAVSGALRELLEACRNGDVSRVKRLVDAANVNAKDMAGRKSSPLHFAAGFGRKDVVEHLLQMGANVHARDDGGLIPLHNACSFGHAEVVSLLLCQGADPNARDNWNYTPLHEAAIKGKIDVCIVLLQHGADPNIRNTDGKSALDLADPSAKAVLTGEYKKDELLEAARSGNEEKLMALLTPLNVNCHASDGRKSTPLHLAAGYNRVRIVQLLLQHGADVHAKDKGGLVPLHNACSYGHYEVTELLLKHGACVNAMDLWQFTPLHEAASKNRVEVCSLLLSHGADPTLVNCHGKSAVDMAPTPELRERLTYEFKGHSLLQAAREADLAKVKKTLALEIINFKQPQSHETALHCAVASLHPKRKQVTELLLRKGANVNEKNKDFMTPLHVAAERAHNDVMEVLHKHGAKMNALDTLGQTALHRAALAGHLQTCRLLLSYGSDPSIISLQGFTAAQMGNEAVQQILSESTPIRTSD

| Binder | selected by phage display |
| --- | --- |
| RVVDGAEMALPGLATQ [KIF26B, Q2KJY2] | confidence 2 (active) |
| QYVTREPPEGSLLDVD [FAM83H, Q6ZRV2] | confidence 2 (active) |
| GGRTPAARDSIVREVI [MTHFD1L, Q6UB35] | confidence 2 (active) |
| MSGLVLGQRDEPAGHR [KLC4, Q9NSK0] | confidence 2 (active) |
| QTIERMGSGVERMGPA | confidence 3 (active) |
| LDMHTVTREEGEGMET [GCC2, Q8IWJ2] | confidence 3 (active) |
| PQLPHLQRSPPDGQSF [SH3BP2, P78314] | confidence 2 (active) |
| SLIERGAAAGSEDAVK [SPTAN1, Q13813] | confidence 2 (active) |
| LFLPRTEADGKSYVKY [ENDOG, Q14249] | confidence 4 (active) |
| SVERMGSGIERMGPLG | confidence 4 (active) |
| MMVESASETIRSAPSG [FOXP4, Q8IVH2] | confidence 3 (active) |
| REAPEGMASSLGALNL [CACNA1S, Q13698] | confidence 4 (active) |
| RGLVDGGEAVEARLRD [CGN, Q9P2M7] | confidence 3 (active) |
| EPWLDRVIQGSSTSSS [DIP2A, Q14689] | confidence 3 (active) |
| GGLDGPRLAIPGMDGG [PAN3, Q58A45] | confidence 3 (active) |
| AQVLSQRLEAEGLSTL [LENG9, Q96B70] | confidence 2 (active) |
| GTREDPAGQETTAITN [LINC01547, P58512] | confidence 2 (active) |
| TSVVGFSADGMRPEAI [MAP4K4, O95819] | confidence 2 (active) |
| SVLQPGIAMETRGLAD [CNGA3, Q16281] | confidence 2 (active) |
| ATGSDPLWQRLEPAGH [PLCH2, O75038] | confidence 4 (active) |

| Binder | selected by phage display |
| --- | --- |
| EEDADTMRLQPIGRDK [RSF1, Q96T23] | confidence 3 (active) |
| GGGPDRLEPEMVRMVV [NAB2, Q15742] | confidence 2 (active) |
| AQQALERTPGDGLATM [THAP4, Q8WY91] | confidence 3 (active) |
| VPGLGGPGESRHEPLG [HOXA13, P31271] | confidence 2 (active) |
| DELRMEPLGLEGLNML [CRTC2, Q53ET0] | confidence 3 (active) |
| DIRGLAAGSAETLPAN [PPFIA1, Q13136] | confidence 2 (active) |
| RQEALGAEHNSSALLP [AKAP13, Q12802] | confidence 3 (active) |
| YLSFRSVGDGLSTSAV [CSB-PGBD3, P0DP91] | confidence 3 (active) |
| HGDGEVRQPPVGIAVA [BAHCC1, Q9P281] | confidence 2 (active) |
| RTESIRWLIPGQEQEH [TXNDC15, Q96J42] | confidence 3 (active) |
| SPQFVGNLRESPLGQE [CCNH, P51946] | confidence 2 (active) |
| ERSSGDGEELERLTKP [SLC35A5, Q9BS91] | confidence 3 (active) |
| TLNERLAAEGQAIDGA [WDR37, Q9Y2I8] | confidence 3 (active) |
| QERLIPLGHASKSAPM [ERRFI1, Q9UJM3] | confidence 2 (active) |
| DYVLTYNYEGRGSPAG [DSC3, Q14574] | confidence 2 (active) |
| IGRISAEGGEQVERVV [APOL2, Q9BQE5] | confidence 3 (active) |
| ARQEPQGQEHQVDNTV [AMOTL1, Q8IY63] | confidence 3 (active) |
| VTSSPIRGAGDGMETE [BLZF1, Q9H2G9] | confidence 2 (active) |
| LPPAEAVRWAPVGAVA [RUNDC1, Q96C34] | confidence 4 (active) |

Molecular target: TSG101 1-145, Q99816
Sequence (Q99816 1-145): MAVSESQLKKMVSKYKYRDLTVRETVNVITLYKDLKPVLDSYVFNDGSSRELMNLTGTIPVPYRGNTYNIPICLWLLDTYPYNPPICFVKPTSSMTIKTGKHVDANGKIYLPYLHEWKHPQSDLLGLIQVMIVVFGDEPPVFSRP

| Binder | selected by phage display |
| --- | --- |
| VTLPTAPNMNSEPTLQ [MFSD6, Q6ZSS7] | confidence 3 (active) |
| TAAIPSAPVLPPPPVH [YLPM1, P49750] | confidence 4 (active) |
| AVGASAPSAPTAHPQP [DCAF1, Q9Y4B6] | confidence 2 (active) |
| SLPHTPTTPTAPLTPV [FOXP1, Q9H334] | confidence 3 (active) |
| EHAELAPPAPSAPSWG [SHKBP1, Q8TBC3] | confidence 3 (active) |
| EVLASAPPLPPSTAAP [WASH4P, A8MWX3] | confidence 3 (active) |
| PTPTAPLLPPQPATPL [EP300, Q09472] | confidence 2 (active) |
| LPSAPGAEQTAGSLLY [E2F3, O00716] | confidence 2 (active) |
| EVHTAPSAPLAFGSQQ [ZNF589, Q86UQ0] | confidence 3 (active) |
| AEASAPPAPELFSPPV [EME1, Q96AY2] | confidence 2 (active) |
| PSAPLPFVPPPAVPSV [PRRC1, Q96M27] | confidence 4 (active) |
| PSALPSVPEPSAPAAP [TRIM47, Q96LD4] | confidence 3 (active) |
| AEPSAPSLPAGPTGVE [TMEM131L, A2VDJ0] | confidence 3 (active) |
| SVAKAVQASAPADERI [STOX1, Q6ZVD7] | confidence 3 (active) |
| SQPSAPDFVQRGFDSF [UTRN, P46939] | confidence 2 (active) |
| PTAPIFLQGLSDLKVM [MYLK, Q15746] | confidence 3 (active) |
| MARPDPSAPPSLLLLL [FZD5, Q13467] | confidence 2 (active) |
| VGAKALPTAPPPPPLP [INF2, Q27J81] | confidence 3 (active) |
| PTAPELRPSTSTDRPV | confidence 3 (active) |
| PSAPDMEDFGLVKLPH [POLE, Q07864] | confidence 2 (active) |
| VVVPSAPEVQETTRML [NEO1, Q92859] | confidence 2 (active) |
| PVVPTAPELQPSTSTD | confidence 3 (active) |
| VTVVPTAPDPVPADSV [CABIN1, Q9Y6J0] | confidence 3 (active) |
